D1 ag – activates the human D1 dopamine receptor. HEK293 T-REx D1 cells, calcium flux, agonist mode. activation, % at 2 µM. 360,000 tested, 1% active. AID 504660; in the data active = activation above about 30%
Target sequence (P21728 whole entry, looked up): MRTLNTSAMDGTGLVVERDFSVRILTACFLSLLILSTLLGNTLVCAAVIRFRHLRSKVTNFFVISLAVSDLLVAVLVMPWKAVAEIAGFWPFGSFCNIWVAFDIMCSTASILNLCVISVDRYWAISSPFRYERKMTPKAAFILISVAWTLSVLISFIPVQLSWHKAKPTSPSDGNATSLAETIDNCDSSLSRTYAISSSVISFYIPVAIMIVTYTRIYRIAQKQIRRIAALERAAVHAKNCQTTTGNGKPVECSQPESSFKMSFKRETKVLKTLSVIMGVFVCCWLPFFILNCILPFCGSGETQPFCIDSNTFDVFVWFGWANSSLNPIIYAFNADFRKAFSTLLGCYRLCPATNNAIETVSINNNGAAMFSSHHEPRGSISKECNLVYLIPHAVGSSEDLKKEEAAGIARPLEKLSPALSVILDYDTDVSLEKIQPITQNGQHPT
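Agonism was scored from calcium flux recorded over 180 s (1 read/s) after pintool compound addition, following a 10-cycle baseline. Cells were inducible force-coupled HEK293 TREx D1, plated overnight at 30 C and loaded with no-wash calcium dye.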
D1 antag – human D1 dopamine receptor antagonism; P21728; HEK293 TREx D1 cells, calcium flux, dopamine EC80; stronger effect = lower value; activity change, negative = inhibition, % at 10 µM; 360,000 tested, 3.2% active; in the data active = activity change below about -30%
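HEK293 T-REx cells expressing inducible, force-coupled D1 receptor; no-wash Ca dye, 30–90 min RT. Cmpd → 180 s read at 1 Hz → EC80 DA → 180 s read.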
D1 potentiator – potentiators of human D1 dopamine receptor; P21728; 360,000 tested, 0.036% active; potentiation, % at 10 µM; HEK293 TREx D1 cells, calcium flux, dopamine EC20 potentiation; in the data active = potentiation above about 30%
DRD3 antagonist – D3 dopamine receptor (human) antagonism; P35462; D3R cells, DiscoveRx beta-arrestin luminescence, antagonist mode; stronger effect = lower value; max response, negative = inhibition, %; 360,000 tested, 2.5% active; AID 652054; in the data active = max response below about -50%; inconclusive = no clear call, values can overlap the other calls
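Cells plated overnight at 1500 cells/well, then exposed to library compounds with dopamine controls for 90 minutes at 37 degrees C. DiscoveRx reagent added for 30–60 minutes at room temperature; luminescence read, quantitative HTS format.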
DRD3 agonist – activates the human D3 dopamine receptor; P35462; D3R DiscoveRx beta-arrestin cells, luminescence, 90 min; max activation, %; 410,000 tested, 0.58% active; AID 652048; in the data active = max activation above about 30%
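Agonist mode: compounds and dopamine controls were applied to plated cells for 90 min at 37 degrees C after an overnight attachment at 1500 cells/well. Luminescent read-out followed 30 - 60 minutes at room temperature with DiscoveRx detection reagent.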
Large screens that a line does not name were inactive; ! = not active in a repeat. Sampled rows, rich in hits. Any-hit rate of the full collection: about 6.1%.

COc1ccc(/C=N/NC(=O)c2ccc(C)cc2)cc1CN1CCN(c2ccc(F)cc2)CC1	none
COC(=O)[C@@H]1CCCN1C(=O)[C@@H](NC(=O)OC(C)(C)C)C(C)C	none (no result: D1 ag, D1 antag, D1 potentiator)
O=c1c(NCc2cccs2)nccn1-c1ccc(F)cc1	none (no result: DRD3 antagonist)
S=C1NCN(CCc2ccccc2)CN1Cc1ccccc1	D1 ag 53.4
O=C(COC(=O)CSc1ccc([N+](=O)[O-])cc1)NCc1ccco1	none
COc1ccccc1NS(=O)(=O)c1cccc(C(=O)OCC(=O)Nc2cc(C)on2)c1	D1 antag -32
COc1ccc(N2CCN(S(=O)(=O)c3ccc(OC)c(C(=O)N4CCOCC4)c3)CC2)cc1	none
On1ccccc1=S	DRD3 antagonist -139.6
CCCNC(=S)N1CCN(c2nc(-c3cccc(OC)c3)cs2)CC1	none
O=C(Nc1c(C(=O)N2CCN(c3ccc(F)cc3)CC2)oc2ccccc12)c1c(F)cccc1F	D1 antag -59 (no result: DRD3 antagonist)
COc1ccc(OC)c(NC(=O)C2(C)CCN2C(=O)CC2CC2)c1 (centres undefined)	none (no result: D1 ag, D1 antag, D1 potentiator)
CN(CC(=O)Nc1ccc(F)c(F)c1F)C(=O)c1ccc(N2CCCC2=O)cc1	none (no result: D1 ag, D1 antag, D1 potentiator)
S=c1[nH]ncn1/N=C/c1ccccc1	D1 antag -30.4
CC(C)CCNC(=O)CN1C(=O)COc2ccc(S(=O)(=O)N3CCOCC3)cc21	D1 antag -47 (no result: DRD3 antagonist)
CN1CCCN=C1/C=C/c1cccs1	DRD3 antagonist -58.2
Cc1ccccc1C(=O)NCC(=O)NNC(=O)CCN1CCN(c2ccccc2)CC1	DRD3 agonist 32.2
CCCCn1c(SCC(=O)NC2CC2)nc2cc(C(=O)OC)ccc2c1=O	none (no result: D1 ag, D1 antag, D1 potentiator)
CCOc1cc(/C=N/O)ccc1OCc1ccc([N+](=O)[O-])cc1	none
COc1ccc(Cl)cc1Cn1c(C)c(C(=O)NCc2cccc(Cl)c2)sc1=O	DRD3 antagonist inconclusive (no result: D1 ag, D1 antag, D1 potentiator)
Nc1ccn([C@@H]2O[C@H](CNCc3cnc(N4CCOCC4)nc3)[C@@H](O)[C@H]2O)c(=O)n1	none (no result: D1 ag, D1 antag, D1 potentiator)
Cc1nn(C)c(C)c1NC(=O)/C(C#N)=C\N(C)C	D1 antag -54
Cc1cc(C)cc(C(=O)NCCC(=O)N2CCC3(CC2)NCCc2[nH]cnc23)c1	none
COc1cccc(-c2c(-c3cc(OC)cc(OC)c3)n(C)c3ccc(-c4ccc5[nH]ccc5c4)cc23)c1	DRD3 agonist 32 (no result: D1 antag)
CNC(=O)c1cc2n(n1)CCCN(Cc1ccc(F)cc1)C2=O	none (no result: DRD3 antagonist)
N/C(Cc1nc(-c2ccc(F)cc2)cs1)=N\O	none
CCN(CC)CC(=O)Nc1cc(N(C)C)nc2ccccc12	none
CCCCOC(=O)c1ccc(NC2=NS(=O)(=O)c3ccccc32)cc1	D1 antag -43 (no result: DRD3 antagonist)
Cc1ccc(NC(=O)c2oc3c(c2C)-c2[nH]ncc2CC3)c(Cl)c1	D1 antag -43.4 (no result: DRD3 antagonist)
C=CCN(c1ccccc1OC)S(=O)(=O)c1cccc(C(=O)OCC(=O)c2c[nH]c3ccccc23)c1	none
COc1ccc(NC(=O)c2ccc(Cl)c(NC(=O)c3ccncc3)c2)cc1	none (no result: DRD3 antagonist, DRD3 agonist)
CSc1nncc(/C(C)=N\Nc2ccccc2)n1	D1 antag -36.7
CC(C)(C)NC(=O)Cn1cc(S(=O)(=O)Cc2ccc(F)cc2)c2ccccc21	none (no result: DRD3 antagonist)
CCn1cc(C(=O)N2CCN(c3cccc(Cl)c3)CC2)c2cc(OC)c(OC)cc2c1=O	D1 antag -52.8!
COC(=O)C1=C(N)Oc2cc(C)n(CC3CCCO3)c(=O)c2C1c1ccc(Cl)c(Cl)c1 (centres undefined)	none
O=C(O)c1cc(O)c2c(c1)[C@@H]([C@H]1c3cc(C(=O)O)cc(O)c3C(=O)c3c(O[C@@H]4O[C@H](CO)[C@@H](O)[C@H](O)[C@H]4O)cccc31)c1cccc(OC3O[C@H](CO)[C@@H](O)[C@H](O)[C@H]3O)c1C2=O (some centres undefined)	DRD3 antagonist -56.2
CCCC(=O)Nc1ccc(C(=O)NCc2ccccc2Cl)cc1	none
CN(C)c1ccc(/C=C/C(O)=C2/C(=O)N(C)C3(C)CC2c2ccccc2O3)cc1 (centres undefined)	D1 ag 69 (no result: DRD3 antagonist, DRD3 agonist)
O=C(CCN1C(=O)c2ccccc2C1=O)N1CCN(c2ccccc2)CC1	none
CN(C(=O)c1ccc(NC(=O)Cc2ccc(NC(=O)C3CCN(C(=O)c4ccccc4)CC3)cc2)cc1)C1CC1	DRD3 antagonist -98.6 (no result: D1 antag)
COc1ccc(C(CNC(=O)c2ccc(S(=O)(=O)N3CC(C)CC(C)C3)cc2)N(C)C)cc1 (centres undefined)	DRD3 antagonist -63 (no result: D1 ag, D1 antag, D1 potentiator)
CC(C)c1ccc(NC(=S)NC2CCCCCC2)cc1	DRD3 antagonist inconclusive
Clc1ccccc1CN1CCN(CCCc2ccccc2)CC1	DRD3 antagonist -79
C#CC(=O)N(c1cccc(OC)c1)C(C(=O)NC1CCCC1)c1cccs1 (centres undefined)	DRD3 antagonist -63
Cc1cccc2c1cnn2C(=O)CCC(=O)N1CCC(C)CC1	DRD3 antagonist -57
O=C(c1ccc(Cl)cc1)N(Cc1ccco1)Cc1ccco1	none (no result: DRD3 antagonist)
Oc1ccc(Nc2nc(-c3ccc(O)cc3)cs2)cc1	D1 ag 41, D1 antag -32
Nn1c(Nc2ccccc2)nc2ccccc21	none
N#C/C(=C\c1cccnc1)C(=O)Nc1cccc(Cl)c1	none
COc1ccc(C)c2sc(NC(=O)c3ccc(S(=O)(=O)N4CCOCC4)cc3)nc12	none (no result: DRD3 antagonist)
O=C(NCCc1c[nH]c2ccccc12)c1cncc(Br)c1	D1 antag -35
Cc1ccc(/C=N/NC(=O)c2ccc(-n3cnnn3)cc2)cc1	none
Cc1onc(-c2ccccc2)c1C(=O)NC(=S)NNC(=O)c1ccccc1O	D1 ag 143.1
O=C(NCCc1ccccc1)C1CCCN1C(=O)Nc1cccc(Cl)c1 (centres undefined)	DRD3 antagonist -73.1
OCCN1CCN(CCCN2c3ccccc3Sc3ccc(C(F)(F)F)cc32)CC1	D1 ag 38, D1 antag -106, DRD3 antagonist -96 (no result: D1 potentiator)
CCOc1ccc(-c2nnc(SCC(=O)Nc3cccc(Cl)c3C)o2)cc1	D1 antag -35 (no result: DRD3 antagonist)
O=C(Nc1nc2ccccc2n1CCN1CCCCC1)C1CCCCC1	DRD3 antagonist -62
O=C(NC1CCCCC1)c1ccc2c(c1)OCCO2	none
CCCn1c2ccccc2c2cnn(CC(=O)NCCCN3CCCCC3)c(=O)c21	none
COc1cc(OC)c(CNC2CCCCCC2)cc1Br	D1 ag 62, DRD3 antagonist -62
O=C(COC(=O)CSc1ccc([N+](=O)[O-])cc1)NCCCc1ccccc1	D1 antag -33
Cc1ccc(S(=O)(=O)c2nc(-c3ccccc3)oc2SCC(=O)NC2CCCCC2)cc1	DRD3 agonist 64 (no result: DRD3 antagonist)
CC(C)Oc1cccc(NC(=O)c2cnccc2C(F)(F)F)c1	none
CCOC(=O)[C@]12CCCC=C1N(Cc1ccc(Cl)cc1Cl)C(=O)[C@H](CC(=O)NCc1cccs1)C2	DRD3 antagonist inconclusive (no result: D1 ag, D1 antag, D1 potentiator)
Cc1cc(C)cc(NS(=O)(=O)c2coc(C(N)=O)c2)c1	none

Source: PubChem
